Reference: ChEMBL document CHEMBL1157539, “Thousands of chemical starting points for antimalarial lead identification” (Nature, 2010)

Legend:
Type in all cases: functional
[1] = tested on: Plasmodium falciparum; assay: GSK_TCMDC: Inhibition of Plasmodium falciparum 3D7 in whole red blood cells, using parasite LDH activity as an index of growth. Test compounds present at 2uM
[2] = tested on: Plasmodium falciparum; assay: GSK_TCMDC: Inhibition of Plasmodium falciparum Dd2 in whole red blood cells, using parasite LDH activity as an index of growth. Test compounds present at 2uM
[3] = tested on: HepG2; assay: GSK_TCMDC: Percent inhibition of human HepG2 cell line. Test compounds present at 10uM.

Row | Compound | Inhibition [1] | Inhibition [2] | Inhibition [3]
1 | OC(CNCCCc1ccccc1)c1cc(OCc2ccccc2)cc(OCc2ccccc2)c1 (stereo not given) | 93% | 85% | 8%
2 | CCCCCN1CCCN(Cc2cccc(NC(=O)c3ccc4ccccc4c3)c2)CC1.O=C(O)C(F)(F)F | 86% | 16% | 27%
3 | CCN(CC)CCNc1ccnc2[nH]c3ccc([N+](=O)[O-])cc3c12 | 100% | 76% | 6%
4 | CC1(C)Cc2c(oc3ncn(CCn4cnc5oc6c(c5c4=N)CC(C)(C)SC6)c(=N)c23)CS1 | 98% | 93% | 0%
5 | O=C(Cc1cccc(Cl)c1)Nc1cccc(-c2c[nH]c3nc(Nc4cccc(OCc5ccccc5)c4)ncc23)c1.O=C(O)C(F)(F)F | 100% | 56% | 0%
6 | CCc1cn2c3c(cc(C(=O)N[C@@H](Cc4ccccc4)[C@H](O)CNC(C)C)cc13)N(C)S(=O)(=O)C2.O=CO | 98% | 98% | 16%
7 | COc1ccc2nccc([C@@H](O)CN3CCC(NCc4nc5ccccc5[nH]4)CC3)c2c1.O=C(O)C(=O)O | 92% | 2% | 41%
8 | CC(C)Cc1cn(-c2nc(-c3nc4ccccc4[nH]3)cs2)c2cc(Cl)ccc12.Cl | 99% | 68% | 9%
9 | Cc1cccc2nc(-c3ccc(-c4ccc(CN5CC(C)OC(C)C5)cc4)cc3)[nH]c12.O=C(O)C(F)(F)F (stereo not given) | 97% | 96% | 37%
10 | Cc1cc(N(C)CCCN2CCCCC2)nc(Nc2ccc(Cl)cc2)n1.Cl | 100% | 82% | 7%
